Test results reported in PubChem BioAssay (NCATS).
Values joined by “and” are separate entries in the source; they are usually repeats but may differ in a detail not shown here. Identical values can stand only once. Records with an inconclusive call do not appear. Active and inactive are the calls of the source. Unless noted, calls come from the whole dose curve.

Assays:
[1] = qHTS assay for small molecule agonists of retinoid X receptor alpha signaling (AID 588544); details: HEK293T RXRa-UAS-bla, beta-lactamase reporter, 18 h; 530 nm emission;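 for activation: 0% = DMSO basal wells and 100% = reference agonist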
[2] = molecular target: Retinoic acid receptor RXR-alpha (Homo sapiens) (UniProt P19793); assay: as above; details: HEK293T RXRa-UAS-bla, beta-lactamase reporter, 18 h; series mostly up to 76.7 µM
[3] = molecular target: Thyroid hormone receptor beta (Homo sapiens) (UniProt P10828); assay: qHTS assay for small molecule agonists of thyroid hormone receptor beta signaling (AID 588545); details: TR-UAS-bla GripTite HEK 293, beta-lactamase ratio, agonist mode, 18 h, percent of T3 response, DMSO as zero; series mostly up to 76.7 µM;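 note: 0% = DMSO only and 100% = 10 nM T3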
Summary of the method: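 Efficacy and EC50 values derive from Hill fits of qHTS titration data, normalized to 10 nM T3 and DMSO-only wells. HEK 293 reporter cells were stimulated for 18 hrs at 37 C, with beta-lactamase activity measured by CCF4 fluorescence.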

[4] = qHTS assay for small molecule antagonists of retinoid X receptor alpha signaling (AID 588546; active = well fitted inhibition curve with a large enough effect in the signal ratio, with a control signal flat, not every such curve was filed as active; the % refers to the signal ratio;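 note: cells stimulated with 9-cis-retinoic acid as agonist; % is set by controls: 0 for no effect and ±100 for the full control effect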); details: HEK293T RXRa-UAS-bla, beta-lactamase ratio, antagonist mode; measured here: W530 green channel, cytotoxicity proxy
Summary of the method: (§1)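 Beta-lactamase reporter inhibition, read as CCF4 fluorescence ratio (ex 405, em 460/530 nm) after 2 h at RT. HEK293T UAS-bla cells, 2500/well, were stimulated with 9-cis-RA at 500 or 100 nM final alongside test compound for 18 h at 37 C.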

[5] = molecular target: Retinoic acid receptor RXR-alpha (Homo sapiens) (UniProt P19793); assay: as above; details: HEK293T RXRa-UAS-bla, beta-lactamase ratio, antagonist mode
Summary of the method: as §1

[6] = molecular target: Voltage-gated inwardly rectifying potassium channel KCNH2 (Homo sapiens) (UniProt Q12809); assay: qHTS Assay for Small Molecule Inhibitors of the Human hERG Channel Activity (AID 588834; active = well fitted inhibition curve with a large enough effect;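 note: top concentration of the series differs between compounds; % is set by controls: 0 for no effect and ±100 for the full control effect; lower thallium flux fluorescence means stronger hERG block; nearly all actives have a fitted effect of over 50% in size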); details: U2OS BacMam hERG, FluxOR thallium flux fluorescence; series mostly up to 92.2 µM
Summary of the method: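 hERG-BacMam U2OS, 2000 cells/well; 0.7X FluxOR loading 1 hr RT dark; cpd ~10 min 37 °C; stim buffer; FDSS fluorescence 2 min @ 1 s; AC50 Hill fit.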

[7] = qHTS assay for small molecule agonists of the antioxidant response element (ARE) signaling pathway (AID 651741; active = well fitted activation curve with a large enough effect in the signal ratio; the % refers to the signal ratio; note: potency is the fitted concentration of half-maximal effect; for activation: % of control where 0% means no effect); details: HepG2 ARE-bla reporter, beta-lactamase FRET ratio, 16 h; series mostly up to 96 µM
Summary of the method: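 Compounds in DMSO are pinned onto HepG2 ARE-bla cells (2,000/well) that were preincubated 5 h; plates stay 16 h at 37 C, then beta-lactamase activity is detected with LiveBLAzer B/G substrate by fluorescence.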

[8] = qHTS assay for small molecule activators of the p53 signaling pathway (AID 651743; active = well fitted activation curve with a large enough effect in the signal ratio, not every such curve was filed as active; the % refers to the signal ratio; note: % of control where 0% means no effect); details: HCT-116 p53RE-bla, beta-lactamase FRET ratio, 16 h; stronger effect = higher value
Summary of the method: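 Cell-based beta-lactamase reporter (p53 response elements, HCT-116 background). After a 5-hour preincubation, cells received compound for 16 hours at 37 C; substrate development ran 2 hours at room temperature.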

[9] = qHTS assay for small molecule activators of the nuclear factor-kappa B (NF-kB) signaling pathway (AID 651749; active = well fitted activation curve with a large enough effect in the signal ratio; the % refers to the signal ratio; note: % of control where 0% means no effect); details: NF-kB-bla ME-180 cells, beta-lactamase FRET ratio, 16 h; stronger effect = higher value
Summary of the method: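 Screening used 2,000 ME-180 reporter cells per well exposed to pinned compound (23 nL) or DMSO; after 16 hr at 37C, beta-lactamase expression under NF-kB control was assessed through FRET.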

[10] = molecular target: Thyroid hormone receptor beta (Homo sapiens) (UniProt P10828); assay: qHTS assay for small molecule antagonists of thyroid hormone receptor beta signaling (AID 588547; active = well fitted inhibition curve with a large enough effect in the signal ratio, with a control signal flat, not every such curve was filed as active; the % refers to the signal ratio;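 note: cells stimulated with 0.4 nM T3 agonist during compound exposure; % is set by controls: 0 for no effect and ±100 for the full control effect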); details: TR-UAS-bla HEK293, beta-lactamase ratio, antagonist mode, 18 h
Summary of the method: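 TR-UAS-bla GripTite HEK293 cells in 2% charcoal/dextran FBS medium were preincubated 4 h at 37 C, given compound (0.59 nM to 92 uM) plus 0.4 nM T3 (final) for 18 h, then CCF4 for 2 h at RT; Hill fit gave IC50.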

Chain of Voltage-gated inwardly rectifying potassium channel KCNH2 (Homo sapiens) (Q12809 whole entry, looked up): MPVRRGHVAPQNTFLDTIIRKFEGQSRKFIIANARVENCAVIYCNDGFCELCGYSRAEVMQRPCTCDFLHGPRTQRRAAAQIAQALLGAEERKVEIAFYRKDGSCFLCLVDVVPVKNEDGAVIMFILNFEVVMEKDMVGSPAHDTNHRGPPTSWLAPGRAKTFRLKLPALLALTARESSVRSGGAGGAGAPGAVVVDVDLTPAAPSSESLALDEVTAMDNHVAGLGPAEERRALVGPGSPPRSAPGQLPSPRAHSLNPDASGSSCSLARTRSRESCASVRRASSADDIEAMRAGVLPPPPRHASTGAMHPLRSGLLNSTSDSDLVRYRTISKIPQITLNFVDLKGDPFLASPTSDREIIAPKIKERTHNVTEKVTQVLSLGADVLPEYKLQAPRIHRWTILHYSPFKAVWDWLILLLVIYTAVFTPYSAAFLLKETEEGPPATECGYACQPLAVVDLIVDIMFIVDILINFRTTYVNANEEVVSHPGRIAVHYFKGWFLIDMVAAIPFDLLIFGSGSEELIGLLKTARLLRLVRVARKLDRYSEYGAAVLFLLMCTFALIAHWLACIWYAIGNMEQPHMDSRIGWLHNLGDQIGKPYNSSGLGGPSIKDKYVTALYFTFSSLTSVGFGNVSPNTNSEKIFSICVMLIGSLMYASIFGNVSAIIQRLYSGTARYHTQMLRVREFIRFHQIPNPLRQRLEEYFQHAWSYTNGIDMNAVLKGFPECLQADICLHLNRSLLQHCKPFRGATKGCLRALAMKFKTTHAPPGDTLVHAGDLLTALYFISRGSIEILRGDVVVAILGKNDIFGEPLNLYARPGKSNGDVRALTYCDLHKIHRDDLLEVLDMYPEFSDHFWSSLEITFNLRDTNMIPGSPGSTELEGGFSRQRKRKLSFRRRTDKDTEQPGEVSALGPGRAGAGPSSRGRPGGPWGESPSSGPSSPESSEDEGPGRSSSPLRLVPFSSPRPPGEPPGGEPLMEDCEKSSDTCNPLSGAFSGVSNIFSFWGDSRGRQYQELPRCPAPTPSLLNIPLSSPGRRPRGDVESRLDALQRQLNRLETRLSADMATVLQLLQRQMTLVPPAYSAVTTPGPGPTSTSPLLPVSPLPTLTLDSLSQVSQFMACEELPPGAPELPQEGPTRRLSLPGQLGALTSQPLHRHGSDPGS
Chain of Thyroid hormone receptor beta (Homo sapiens) (P10828 whole entry, looked up): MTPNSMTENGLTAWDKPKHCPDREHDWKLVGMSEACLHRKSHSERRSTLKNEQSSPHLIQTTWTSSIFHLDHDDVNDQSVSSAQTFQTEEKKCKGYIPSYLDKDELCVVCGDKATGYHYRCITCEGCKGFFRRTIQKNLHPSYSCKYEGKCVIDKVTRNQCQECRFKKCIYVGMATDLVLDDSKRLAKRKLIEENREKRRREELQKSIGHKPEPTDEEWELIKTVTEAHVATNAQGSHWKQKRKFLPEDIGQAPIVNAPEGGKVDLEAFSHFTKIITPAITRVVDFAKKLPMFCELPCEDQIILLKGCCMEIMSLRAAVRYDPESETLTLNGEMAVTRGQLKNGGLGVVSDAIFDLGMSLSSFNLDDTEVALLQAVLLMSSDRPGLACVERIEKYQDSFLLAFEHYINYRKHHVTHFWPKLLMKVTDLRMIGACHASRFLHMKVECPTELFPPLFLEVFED
Chain of Retinoic acid receptor RXR-alpha (Homo sapiens) (P19793 whole entry, looked up): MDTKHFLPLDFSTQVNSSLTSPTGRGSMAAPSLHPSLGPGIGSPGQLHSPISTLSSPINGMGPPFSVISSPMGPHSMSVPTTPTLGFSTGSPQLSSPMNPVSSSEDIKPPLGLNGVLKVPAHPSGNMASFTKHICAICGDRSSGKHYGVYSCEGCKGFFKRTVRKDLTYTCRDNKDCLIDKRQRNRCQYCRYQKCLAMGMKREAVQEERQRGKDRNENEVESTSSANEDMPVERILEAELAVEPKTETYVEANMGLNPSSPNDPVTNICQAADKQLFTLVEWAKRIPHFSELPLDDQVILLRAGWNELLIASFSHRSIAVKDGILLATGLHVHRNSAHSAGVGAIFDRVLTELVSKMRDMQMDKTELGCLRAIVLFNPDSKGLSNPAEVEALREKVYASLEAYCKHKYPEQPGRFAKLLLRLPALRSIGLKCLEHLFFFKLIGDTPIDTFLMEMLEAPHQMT

## CCCCCCCCN
[1]
  max response: -7.59%
[2]
  outcome: inactive
[3]
  outcome: inactive
[4]
  max response: 2.38%
[5]
  max response: 13.9% (inactive)
[6]
  Potency: inactive
[7]
  Potency: inactive
[8]
  activation: -1.65% (inactive)
[9]
  activation: -1.11% (inactive)

## C=Cc1ccc(C=C)cc1
[1]
  max response: -1.02%
[2]
  outcome: inactive
[3]
  outcome: inactive
[4]
  max response: -3.44%
[5]
  max response: 16.7% (inactive)
[6]
  Potency: inactive
[7]
  Potency: inactive
[9]
  activation: 0.161% (inactive)

## FB(F)F
[1]
  max response: -9.29%
[2]
  outcome: inactive
[3]
  outcome: inactive
[4]
  max response: 16.6%
[5]
  max response: -6.25% (inactive)
[6]
  Potency: inactive
[7]
  Potency: inactive
[9]
  activation: 5.29% (inactive)

## CCCCC(CC)COC(=O)CCCCC(=O)OCC(CC)CCCC (stereo not drawn)
[1]
  max response: -13% and -12.5%
[2]
  outcome: inactive
[3]
  outcome: inactive
[4]
  max response: -3.16% and -14.9%
[5]
  max response: 12% (inactive) and 4.32% (inactive)
[6]
  Potency: inactive
[7]
  Potency: inactive

## c1ccc2c(c1)Oc1ccccc1S2
[1]
  max response: -9.36%
[2]
  outcome: inactive
[3]
  outcome: inactive
[4]
  max response: -7.12%
[5]
  max response: 5.17% (inactive)
[10]
  activity change % (negative = inhibition): -3.93% (inactive)
[7]
  Potency: inactive
[8]
  activation: 0.189% (inactive)
[9]
  activation: -0.203% (inactive)

## NC(=O)CCCCC(N)=O
[1]
  max response: -19.9%
[2]
  outcome: inactive
[3]
  outcome: inactive
[4]
  max response: -2.99%
[5]
  max response: 6.15% (inactive)
[6]
  Potency: inactive
[8]
  activation: -2.38% (inactive)
[9]
  activation: 1.81% (inactive)

## ON=C1CCCCC1
[1]
  max response: -11.2%
[2]
  outcome: inactive
[3]
  outcome: inactive
[4]
  max response: 5.82%
[5]
  max response: 4.41% (inactive)
[6]
  Potency: inactive
[8]
  activation: -1.24% (inactive)
[9]
  activation: -0.0489% (inactive)

## O=C(O)/C=C/C(=O)O
[1]
  max response: -9.62%
[2]
  outcome: inactive
[3]
  outcome: inactive
[4]
  max response: -3.98%
[5]
  max response: 8.67% (inactive)
[10]
  activity change % (negative = inhibition): 3% (inactive)
[8]
  activation: -2.03% (inactive)
[9]
  activation: -1.19% (inactive)

## CC(=O)CC(C)C
[1]
  max response: -6.71%
[2]
  outcome: inactive
[3]
  outcome: inactive
[4]
  max response: -1.65%
[5]
  max response: 12.3% (inactive)
[10]
  activity change % (negative = inhibition): -3.32% (inactive)
[7]
  Potency: inactive
[8]
  activation: -2.45% (inactive)

## Nc1cccc(S(=O)(=O)O)c1
[1]
  max response: 8.69%
[2]
  outcome: inactive
[3]
  outcome: inactive
[4]
  max response: -5.6%
[5]
  max response: 16.1% (inactive)
[6]
  Potency: inactive
[7]
  Potency: inactive
[8]
  activation: -1.01% (inactive)
[9]
  activation: -0.968% (inactive)

## CCCCC(CC)CNCC(CC)CCCC (stereo not drawn)
[1]
  max response: 2.31%
[2]
  outcome: inactive
[3]
  outcome: inactive
[4]
  max response: 0.349%
[5]
  max response: 10% (inactive)
[10]
  activity change % (negative = inhibition): 4.7% (inactive)
[7]
  Potency: inactive
[9]
  activation: -0.684% (inactive)

## CC#N
[1]
  max response: 8.5%
[2]
  outcome: inactive
[3]
  outcome: inactive
[4]
  max response: -2.35%
[5]
  max response: 10.2% (inactive)
[6]
  Potency: inactive
[8]
  activation: -3.18% (inactive)
[9]
  activation: -1.06% (inactive)

## O=Cc1ccc(Cl)cc1
[1]
  max response: -8%
[2]
  outcome: inactive
[3]
  outcome: inactive
[4]
  max response: -0.849%
[5]
  max response: -5.61% (inactive)
[6]
  Potency: inactive
[8]
  activation: -0.245% (inactive)

## CCCCC(=O)N(C)C
[1]
  max response: -11.8%
[2]
  outcome: inactive
[3]
  outcome: inactive
[4]
  max response: -2.95%
[5]
  max response: 11.5% (inactive)
[10]
  activity change % (negative = inhibition): 6.71% (inactive)
[6]
  Potency: inactive
[9]
  activation: -0.0165% (inactive)

## C=C(C)C1CC=C(C)C(OC(C)=O)C1 (stereo not drawn)
[1]
  max response: -3.57%
[2]
  outcome: inactive
[3]
  outcome: inactive
[4]
  max response: -6.8%
[5]
  max response: 1.02% (inactive)
[6]
  Potency: inactive
[8]
  activation: 1.6% (inactive)

## O=CNc1ccccc1
[1]
  max response: -8.25%
[2]
  outcome: inactive
[3]
  outcome: inactive
[4]
  max response: 2.83%
[5]
  max response: 1.7% (inactive)
[6]
  Potency: inactive

## c1ccc2n[nH]nc2c1
[1]
  max response: -15.8%
[2]
  outcome: inactive
[3]
  outcome: inactive
[4]
  max response: -16.6%
[5]
  max response: -7.97% (inactive)
[6]
  Potency: inactive
[8]
  activation: -4.32% (inactive)
[9]
  activation: 1% (inactive)

## Cc1cccc2sc(N)nc12
[1]
  max response: -1.76%
[2]
  outcome: inactive
[3]
  outcome: inactive
[4]
  max response: -5.71%
[5]
  max response: 1.45% (inactive)
[6]
  Potency: inactive
[7]
  Potency: 15 µM (active)
[8]
  activation: 2.1% (inactive)
[9]
  activation: 0.512% (inactive)

## Cc1cc(C)c(N)cc1C
[1]
  max response: -11.9%
[2]
  outcome: inactive
[3]
  outcome: inactive
[4]
  max response: 3.08%
[5]
  max response: 16.4% (inactive)
[6]
  Potency: inactive
[7]
  Potency: inactive
[9]
  activation: -0.054% (inactive)

## C=Cc1ccccn1
[1]
  max response: -16.6%
[2]
  outcome: inactive
[3]
  outcome: inactive
[4]
  max response: -12.9%
[5]
  max response: -1.58% (inactive)
[6]
  Potency: inactive
[8]
  activation: -2.17% (inactive)

## Cc1cc([N+](=O)[O-])ccc1N
[1]
  max response: -1.24%
[2]
  outcome: inactive
[3]
  outcome: inactive
[4]
  max response: -8.79%
[5]
  max response: 2.58% (inactive)
[10]
  activity change % (negative = inhibition): -9.22% (inactive)
[7]
  Potency: inactive
[8]
  activation: -4.49% (inactive)
[9]
  activation: -0.648% (inactive)

## CCc1ccccc1O
[1]
  max response: -12.3%
[2]
  outcome: inactive
[3]
  outcome: inactive
[4]
  max response: -5.98%
[5]
  max response: 5.77% (inactive)
[6]
  Potency: inactive

## BrC(Br)C(Br)Br
[1]
  max response: -10.8%
[2]
  outcome: inactive
[3]
  outcome: inactive
[4]
  max response: -6.63%
[5]
  max response: -0.43% (inactive)
[6]
  Potency: inactive
[8]
  activation: -2.69% (inactive)
[9]
  activation: 2.53% (inactive)

## CC(C=O)Cc1ccc(C(C)(C)C)cc1 (stereo not drawn)
[1]
  max response: -4.78% and -12.5%
[2]
  outcome: inactive
[3]
  outcome: inactive
[4]
  max response: 2.84% and -3.45%
[5]
  max response: -0.768% (inactive) and 2.1% (inactive)
[10]
  activity change % (negative = inhibition): 4.73% (inactive) and 0.44% (inactive)
[7]
  Potency: inactive
[8]
  activation: 3.13% (inactive) and -1.47% (inactive)

## Nc1c(Cl)cc(Cl)cc1Cl
[1]
  max response: -8.9%
[2]
  outcome: inactive
[3]
  outcome: inactive
[4]
  max response: 1.94%
[5]
  max response: 4.53% (inactive)
[6]
  Potency: inactive
[8]
  activation: -0.29% (inactive)

## Cc1cc(C2(c3cc(C)c(O)cc3C)OS(=O)(=O)c3ccccc32)c(C)cc1O
[1]
  max response: -3.17%
[2]
  outcome: inactive
[3]
  outcome: inactive
[4]
  max response: -12.4%
[5]
  max response: 0.408% (inactive)
[6]
  Potency: inactive
[8]
  activation: -5.82% (inactive)
